{
  "source": "PubChem BioAssay (NCI)",
  "note": "Several values for one entry are separate records, joined by “and”; a condition that tells them apart may be missing. Identical values can stand only once. About 83,000 compounds went through this panel and 20% of them were active in at least one assay; those are over-represented in the sample as a whole.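 A percent growth of 40 corresponds to 60% growth inhibition; 0 means no net growth; -100 means all cells died. Active threshold: below 10.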 A number with no mark means an inactive call. Activity calls are given as the source filed them.",
  "data": [
    {"system": "MCF7 breast", "experiment": "NCI-60 one-dose screen, 48 h (100 = growth as untreated, 0 = no growth, -100 = all killed)", "details": "10 µM unless noted", "experimental": "Growth inhibition of the MCF7 human tumor cell line is measured as a screen for anti-cancer activity. Cells are grown in 96 well plates and exposed to the test compound for 48 hours. Compounds are tested at a single concentration, which is 10^-5 M for most compounds. The reported endpoint is percent growth (GI% or GIPRCNT), where numbers from 0 - 100% represent growth inhibition, and numbers from -100% - 0 represent cell death. For example, a value of 40 represents 60% growth inhibition. A value of 0 means no net growth occurred over the course of the experiment. A value of -40 indicates 40% of cells at the beginning of the experiment died by the end of the experiment. A value of -100 means all cells are dead at the end of the experiment.\nNCI-60 Human Tumor Cell Lines Screen was performed using the standard one-dose NCI protocol, which is described in more detail at https://dtp.cancer.gov/discovery_development/nci-60/default.htm.\nCompounds with GIPRCNT values below 10 were considered active. Activity score was based on GIPRCNT using the following formula: […]\nScore is 0 for GIPRCNT values of 100 or above, 50 for GIPRCNT values of 0, and 100 for GIPRCNT values of -100.", "values": [
      {"smiles": "COc1cc(NC(=O)COc2ccccc2)c(C(N)=O)cc1OC", "growth": "17.1%"},
      {"smiles": "Nc1nc(-c2ccnc(Cl)c2)nn1-c1nc2ccccc2s1", "growth": "97.2%"},
      {"smiles": "O=C1/C(=C/c2ccc(Cl)cc2)CN(Cc2cn(CCCNc3ccnc4cc(Cl)ccc34)nn2)C/C1=C\\c1ccc(Cl)cc1", "growth": "-97.9% (active)"},
      {"smiles": "CCOC(=O)/C(C#N)=C(/NNc1ccccc1)c1ccncc1C(=O)O", "growth": "28.2% [100 µM] and 39.1% [100 µM]"},
      {"smiles": "CC(=O)OC[C@]1(C)C=C2C(=O)[C@](C)(O)C3(CC3)C(C)=C2[C@H]1OC(C)=O", "growth": "57.1%"},
      {"smiles": "O=c1oc2ccccc2cc1-c1csc(N=Nc2c(O)[nH]c3ccc(Cl)cc23)n1", "growth": "93.5%"},
      {"smiles": "c1ccc(-c2nc(N3CCOCC3)c3c4c(sc3n2)CCCCCC4)nc1", "growth": "3.9% (active)"},
      {"smiles": "CCCCOC(=O)C1OC(Oc2ccc3c(C)cc(=O)oc3c2)[C@@H](OC(C)=O)C(OC(C)=O)C1OC(C)=O", "note": "(stereo not given in full)", "growth": "91.5%"},
      {"smiles": "COc1nc2c(cc1S(=O)(=O)c1ccccc1)CCc1c-2cnn1-c1cccc(Cl)c1", "growth": "87.5%"},
      {"smiles": "O=C(Nc1nc2ccccc2[nH]1)C(=O)Nc1nc2ccccc2[nH]1", "growth": "83.9%"},
      {"smiles": "CCCCC(=O)N/N=C/c1cc(I)cc(I)c1O", "growth": "41.5%"},
      {"smiles": "COc1ccc(S(=O)(=O)ON=C2C=C(C)C(=O)C(C)=C2)cc1", "growth": "64%"},
      {"smiles": "Nc1nc(N)c(C=Nc2ccc(Br)cc2)c(Nc2ccc(Br)cc2)n1", "growth": "72.7%"},
      {"smiles": "CC(=O)OCC1=C(C)C[C@H]([C@@H](COC(C)=O)C2CCC3C4C[C@H]5O[C@]56CC=CC(=O)[C@]6(C)C4CC[C@@]32C)OC1=O", "note": "(stereo not given in full)", "growth": "-69.8% [50 µM] (active) and -84.4% [50 µM] (active)"},
      {"smiles": "CCOc1ccc(/C=N\\N2CCCCCC2)cc1OCC", "growth": "96%"},
      {"smiles": "Cc1cc(=O)oc2c1ccc1oc(C(=O)c3ccccc3)c(C)c12", "growth": "69.4%"},
      {"smiles": "CCOC(=O)c1cc2c(n(C)c1=O)-c1cnn(-c3ccc(OC)cc3)c1CC2", "growth": "97.2%"},
      {"smiles": "CCN1CCN(c2ccc(Nc3ncc4ccc5ncn(C(C)C)c5c4n3)nc2)CC1", "growth": "-1.88% (active)"},
      {"smiles": "CSC1=CC(=O)c2ccccc2C1=O", "growth": "93.2%"},
      {"smiles": "Nc1c(Br)cc(Br)cc1-c1n[nH]c(=O)[nH]c1=O", "growth": "99.8%"},
      {"smiles": "O=C1c2c(O)ccc(O)c2C(=O)c2c(NCCNC(=O)C(O)C(O)C(O)C(O)CO)ccc(NCCNC(=O)C(O)C(O)C(O)C(O)CO)c21", "note": "(stereo not given)", "growth": "-95.5% [100 µM] (active) and -100% [100 µM] (active)"},
      {"smiles": "COc1ccc(C2=C(N)c3ccccc3C2=O)cc1", "growth": "79.1% [100 µM] and 72.9% [100 µM]"},
      {"smiles": "O=C1OCC2=C1C(c1ccc3c(c1)OCO3)CC(=O)N2c1cccc(Cl)c1", "note": "(stereo not given)", "growth": "86.7%"},
      {"smiles": "Cc1nc2ccc(Cl)cc2n1C", "growth": "102%"},
      {"smiles": "Cn1c2c(cc(S(=O)(=O)c3ccccc3)c1=O)CCc1c-2cnn1-c1ccccc1Cl", "growth": "96.2%"},
      {"smiles": "c1ccc(-c2n(Cc3ccc4ccccc4c3)c3ccccc3[n+]2Cc2ccc3ccccc3c2)cc1", "growth": "-44.2% (active)"},
      {"smiles": "O/N=C/c1cccs1", "growth": "99.2%"},
      {"smiles": "c1ccc2cc(-c3n(Cc4ccc5ccccc5n4)c4ccccc4[n+]3Cc3ccc4ccccc4n3)ccc2c1", "growth": "-10.4% (active)"},
      {"smiles": "COc1cc2cc(Oc3ccc(NC(=O)Nc4cccc(C(F)(F)F)c4)cc3)c(C)nc2cc1OCCN1CCCCC1", "growth": "-80.4% (active)"},
      {"smiles": "Cc1cccc2c(=O)c3c(sc12)c(NCCCN)nc1ccccc13", "growth": "-78.9% (active)"},
      {"smiles": "O=c1[nH]c(=S)c2c(n1CCCO)CCC2", "growth": "96.5%"},
      {"smiles": "O=C(Nc1ccc(Cl)c(Cl)c1)OCn1ncc2ccc([N+](=O)[O-])cc21", "growth": "85.9%"},
      {"smiles": "Cn1cc(C(=O)NCCC(=N)N)cc1NC(=O)CN=C(N)N", "growth": "111%"},
      {"smiles": "O=C1C=C(Nc2ccc(S(=O)(=O)Nc3nccs3)cc2)c2ccccc2C1=O", "growth": "-89% [100 µM] (active) and -74.5% [100 µM] (active)"},
      {"smiles": "COc1cc2nc(SCc3cc(OC)c(OC)c(OC)c3)n(-c3ccccc3OC)c(=O)c2cc1OC", "growth": "77%"},
      {"smiles": "O=C(Nc1ccc(Cl)c(Cl)c1)NC(CO)(CO)CO", "growth": "97.4%"},
      {"smiles": "COC(=O)c1c2c(c(C)[n+]([O-])c1C)C(=O)C(NCc1ccc(O)cc1)=CC2=O", "growth": "-63.4% (active)"},
      {"smiles": "O=S(=O)(OCCO)c1ccccc1", "growth": "94.9%"},
      {"smiles": "CCOC(=O)C1(C#N)C(=O)c2cc[n+](CC[n+]3ccc4c(c3)C(=O)C(C#N)(C(=O)OCC)C4=O)cc2C1=O", "note": "(stereo not given)", "growth": "88.7% [100 µM] and 89.4% [100 µM]"},
      {"smiles": "FC(F)(F)c1cc(CNc2ncc(Br)c(Cl)n2)cc(C(F)(F)F)c1", "growth": "95.7%"}
    ]}
  ]
}
